Bioassay records (PubChem BioAssay)
Cav3 T inh: blocks human Cav3.2 T-type calcium channel; O95180; Cav3.2-expressing cells, Fluo-4 calcium fluorescence FDSS; hits give low values; B-score at 10 µM; 4% of 100,000 active; AID 449739;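 active = single-dose well whose peak fluorescence ratio is a statistical outlier from its plate by either plate-standardised score or position-corrected B-score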
PostGolgi ctrl: inhibits growth of the yeast control strain; inhibition, % at 10 µM; 5% of 98,000 active; efflux-deficient yeast background strain, growth absorbance A615, 16 h
D1 mod: D1 dopamine receptor (human) allosteric modulation; HEK293 D1, CRE-luciferase, dopamine EC30 potentiation; actives deviate in either direction; B-score at 10 µM; 5.9% of 58,000 active; AID 641;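 active = luminescence count or its row- and column-corrected plate score outside the 99.7% band of the plate's sample wells, on either side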
Target sequence (P21728 whole entry, looked up): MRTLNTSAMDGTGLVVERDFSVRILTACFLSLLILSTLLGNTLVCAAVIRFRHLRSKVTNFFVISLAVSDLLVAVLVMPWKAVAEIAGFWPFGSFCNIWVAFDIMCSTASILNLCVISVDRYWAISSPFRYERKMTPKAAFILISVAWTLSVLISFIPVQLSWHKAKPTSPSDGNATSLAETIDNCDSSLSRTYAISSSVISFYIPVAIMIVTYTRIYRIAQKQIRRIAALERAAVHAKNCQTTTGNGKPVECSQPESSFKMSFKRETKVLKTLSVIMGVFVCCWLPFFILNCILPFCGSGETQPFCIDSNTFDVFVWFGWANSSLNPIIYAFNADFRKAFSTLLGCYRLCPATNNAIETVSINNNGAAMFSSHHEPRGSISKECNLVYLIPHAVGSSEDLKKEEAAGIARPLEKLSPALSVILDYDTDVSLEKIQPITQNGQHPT
PLAP act: human PLAP activation. P05187. purified PLAP enzyme, luminescent substrate read-out; hits give high values. activation fold at 20 µM. 1.2% of 96,000 active; in the data active = activation fold above about 2
PostGolgi yeast: growth inhibition of a yeast mutant, post-Golgi transport screen. AID 739. post-Golgi transport phenotypic cell assay. inhibition, % at 10 µM. 0.9% of 98,000 active;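 also: yeast cells grown in 1536-well plates; yeast grown about 18 h at 30C before absorbance read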
DAT uptake mod: human DAT dopamine uptake with cocaine, either direction; LLC-PK1 hDAT cells, [14C]-dopamine uptake with cocaine IC80; actives deviate in either direction; B-score at 10 µM; 1.3% of 110,000 active;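 active = Z score or B-score, a plate-position-corrected score, falls beyond the plate's 99.7% confidence bounds, in either direction; inactive = both scores lie inside the 99.7% bounds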;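 also: scored against the spread of the other compound wells on the same plate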
An asterisk follows results filed as active; nt = not tested or not shown. An excerpt weighted towards active compounds, which were near 12% of everything screened. Rule as the data show it, unless noted: active = inhibition above about 30%; inactive = the rest.

SMILES | Cav3 T inh | PostGolgi ctrl | D1 mod | PLAP act | PostGolgi yeast | DAT uptake mod
O=c1c2ccccc2sc2ccc(C#CC3(O)CCCCC3)cc12 | -0.25 | nt | nt | nt | nt | 1.1
Cn1cnc2c1c(=O)n(Cc1ccccc1)c(=O)n2C | 0.11 | -7 | nt | 0.8 | -7 | -1.2
CC(C)c1nc(SCC(=O)N2CCN(c3ccccc3)CC2)c2c(=O)n(C)c(=O)n(C)c2n1 | -1.2 | 12 | -3.9* | 1.5 | -8 | -0.23
CC1=C(C#N)C(=O)NC(C)(C)C1 | 0.22 | 37* | 0.86 | 0.9 | 1 | -0.033
COc1ccc(-c2nc(-c3ccccc3)c(-c3cc([N+](=O)[O-])ccc3C)[nH]2)cc1O | 0.23 | 31* | nt | 1.3 | 20 | -0.86
O=C(Cc1ccc(Cl)cc1)N1CCN(C(=O)c2ccco2)CC1 | -0.7 | 11 | nt | 1 | 7 | -0.58
COCCn1c(SCc2nc3ccccc3s2)nc2ccccc21 | -2.4 | 11 | 1.5 | 1.4 | 0 | 0.18
CCC1Oc2ccc(C)cc2N(CC(=O)NCC2COc3ccccc3O2)C1=O (stereo not drawn) | -5.2* | nt | nt | 1.5 | 0 | 0.97
CCOC(=O)Cc1nn2c(=O)cc(C)nc2s1 | -5* | 3 | -0.016 | 1.2 | -15 | -0.36
Cc1ccc(N(CC(=O)Nc2ccc3c(c2)OCCO3)S(=O)(=O)c2c(C)n[nH]c2C)cc1 | -0.35 | -2 | -0.32 | 1.8 | -1 | 0.03
O=C(NC1CCCC1)C(c1cccs1)N(CC1CCCO1)C(=O)Cc1cccs1 (stereo not drawn) | nt | 7 | nt | 1.1 | 5 | -0.0079
CCn1c(=S)sc2c(=O)n(-c3ccccc3)c(SC)nc21 | -1.6 | 21 | 1.2 | 0.9 | 6 | 0.7
O=C(c1ccc([N+](=O)[O-])cc1)N(Cc1ccc(Cl)cc1)N1C(=O)CCCC1=O | 1.2 | 24 | nt | 0.8 | -1 | -6.6*
O=S(=O)(Nc1ncnc2sc3c(c12)CCC3)c1ccc(Cl)s1 | -2.9 | 21 | -0.016 | 1.4 | 3 | -2.4*
CCN(CC(=O)NCCc1ccc(S(N)(=O)=O)cc1)Cc1nc2cc(OC)c(OC)cc2c(=O)[nH]1 | 0.36 | -7 | nt | 2.9* | -6 | -0.64
COc1cccc(C2C3=C(CCCC3=O)Nc3nc4ccccc4n32)c1OC (stereo not drawn) | nt | nt | 1.4 | nt | nt | nt
COc1cc(NS(=O)(=O)c2ccc(Br)cc2)c(OC)cc1NC(=O)c1ccco1 | -0.9 | 26 | 2.2 | 1.3 | -13 | 2.1
Cc1nnc(Sc2nc3ccccc3o2)c2ccccc12 | -0.32 | 1 | -0.071 | 1.2 | -1 | 0.66
Cc1onc(-c2ccccc2Cl)c1C(=O)Nc1nc2c(s1)CCCC2 | -1.9 | 43* | nt | 1.1 | 4 | -0.081
O=C1c2ccccc2C(=O)N1CCCCn1c(=O)oc2ccccc21 | -0.24 | 44* | 0.11 | 0.8 | 4 | -2.1
Cc1ccc2nc(/C(C#N)=C\c3cc(C)n(-c4cccc([N+](=O)[O-])c4)c3C)[nH]c2c1 | -6.1* | 25 | nt | 1.6 | 28 | 0.47
CCc1cccc(NC2c3ccccc3C(=O)N2c2ccc(C)cn2)c1 (stereo not drawn) | -4.4* | 24 | nt | 0.9 | 1 | -1.2
Cc1ccccc1NC(=O)c1ccc(F)c(S(=O)(=O)N2CCN(c3ccccn3)CC2)c1 | -0.46 | 13 | -2.2* | 1 | 0 | -0.25
CCSc1nnc(NC(=O)c2cccs2)s1 | 1.1 | 3 | 1.6 | 0.8 | -4 | -0.71
CCOC(=O)C1=C(C)N=c2s/c(=C\c3cccn3C)c(=O)n2C1c1cccc(OC)c1OC (stereo not drawn) | 0.19 | 33* | 0.66 | 1 | -1 | 0.7
SMILES | Cav3 T inh | PostGolgi ctrl | D1 mod | PLAP act | PostGolgi yeast | DAT uptake mod
Cc1ccn2c(C(=O)N/N=C\c3ccccc3[N+](=O)[O-])c(C)nc2c1 | 0.069 | nt | nt | nt | nt | -0.47
CC(O)(CS(=O)(=O)Cc1ccc(Cl)cc1)C(=O)Nc1cccc(C(F)(F)F)c1 (stereo not drawn) | -2.5 | 5 | nt | 1 | -2 | 0.62
Cn1nc(-c2ccc(Cl)cc2)c2cc(C(=O)N3CCCC3)sc21 | 0.27 | 19 | -3.2* | 1.3 | 3 | 0.86
CCOC(=O)C1=C(C)NC(=O)C(C(N)=O)C12CCCC2 (stereo not drawn) | -0.49 | 7 | nt | 1 | 4 | -0.078
CNC(=O)c1ccccc1S(=O)(=O)c1ccccc1C#N | 0.6 | -2 | nt | 1.1 | 0 | -0.26
O=S(=O)(NCC(c1cccnc1)N1CCN(c2ccccc2)CC1)c1cc(F)ccc1F (stereo not drawn) | -0.073 | 75* | -0.54 | 1.1 | 95* | 0.74
CC(N1CCOC1=O)S(=O)(=O)c1ccccc1 (stereo not drawn) | -0.59 | 14 | nt | 1 | 19 | 0.018
Cc1ccc(NC(=O)N/C=C/c2ccco2)cc1 | nt | 2 | nt | 1.5 | -4 | 0.32
C(=C\c1ccccc1)/CSc1nnc(-c2cnccn2)n1Cc1ccco1 | -3.5* | 28 | -1.8 | nt | 1 | 0.19
O=C(Oc1ccc(-c2cnc3ccccc3n2)cc1)c1cccc([N+](=O)[O-])c1 | -1.1 | 3 | nt | 1 | 19 | 1.5
CCOC(=O)c1cc(C#N)c(Oc2cccc(C(F)(F)F)c2)nc1-c1ccccc1 | -4.5* | 9 | nt | 1 | -3 | 0.00014
Cc1ccc(N(CCCCN2C(=O)c3ccccc3C2=O)C(=O)c2cccs2)cc1 | -5.8* | 24 | nt | 0.9 | -6 | -0.22
CCOc1cc(S(=O)(=O)N2CCCCC2)ccc1Cl | nt | -2 | -4* | 1.2 | 3 | nt
CSc1nnc2c3ccccc3n(CCc3ccccc3)c2n1 | -1.2 | 18 | 0.47 | 0.9 | 0 | -0.0033
COc1cccc2sc(Nc3nc(-c4ccccn4)cs3)nc12 | -0.9 | 87* | -1.8 | 1.9 | 98* | 1.7
CCCCCn1c(N2CCN(c3cccc(Cl)c3)CC2)nc2c1c(=O)[nH]c(=O)n2C | -5.4* | 20 | 4.9* | 2* | 28 | 0.37
COC(=O)c1ccc(Cn2c(O)c(N=O)c3ccccc32)o1 | -0.0078 | 12 | nt | 1 | -4 | -1.1
CCCCC(NC(=O)c1ccc(Cl)cc1)C(=O)O (stereo not drawn) | -0.039 | 16 | -0.44 | 1.3 | 3 | -1.2
CCCOC(=O)c1ccc(NS(=O)(=O)c2cccs2)cc1 | -5* | 7 | 1.2 | 1.4 | -3 | -0.75
Clc1ncccc1-c1nc2ccccc2n1Cc1ccccc1 | 0.043 | 3 | nt | 1.1 | 8 | -2.4
Cc1ccc(N2C(=O)/C(=C\c3ccco3)SC2=S)cc1 | -0.24 | 32* | nt | 1 | -6 | -0.5
O=C(NCCc1ccccc1)C1CCN(c2nc3ccccc3o2)CC1 | 0.13 | 6 | 0.32 | 1.1 | 0 | -0.66
C=C(C)c1nc(N)nc(N)n1 | 1.1 | 3 | 0.018 | 0.9 | 0 | 0.26
